HTR5A inv ag – counter-screen for OPRM1-OPRD1 inverse agonists: human HTR5A inverse agonism; AID 504634; inhibition, % at 9.3 µM; 0.083% of 340,000 active; HTR5A cell line, luminescence; P47898; in the data active = inhibition mostly above about 23%, no sharp cut-off; inactive = mostly below about 18%
HTR2A ag – agonists of mouse serotonin 5-HT2A receptor (HTR2A); 0.66% of 360,000 active; activation, % at 7.6 µM; AID 624169; CHO-K1 mHTR2A beta-arrestin complementation, luminescence; percent of 30 µM serotonin response; P35363;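 active = activation above a run cutoff, the mean activation of all tested compounds plus 3 SD, cut at about 14% in these data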
Target sequence (P35363 whole entry, looked up): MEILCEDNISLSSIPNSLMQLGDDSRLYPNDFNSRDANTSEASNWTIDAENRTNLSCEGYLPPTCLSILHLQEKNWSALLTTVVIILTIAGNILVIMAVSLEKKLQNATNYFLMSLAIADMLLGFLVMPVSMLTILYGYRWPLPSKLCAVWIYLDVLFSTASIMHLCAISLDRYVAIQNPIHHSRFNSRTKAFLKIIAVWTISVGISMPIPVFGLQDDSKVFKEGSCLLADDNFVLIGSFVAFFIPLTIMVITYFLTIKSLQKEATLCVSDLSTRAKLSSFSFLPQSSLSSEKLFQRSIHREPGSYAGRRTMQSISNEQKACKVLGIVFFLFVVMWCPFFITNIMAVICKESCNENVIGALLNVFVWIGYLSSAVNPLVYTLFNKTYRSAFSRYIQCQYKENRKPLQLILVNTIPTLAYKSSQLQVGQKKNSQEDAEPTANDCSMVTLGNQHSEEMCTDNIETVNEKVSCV
HTR5A ag ctr – activates human HTR5A in OPRM1-OPRD1 agonist counter-screen; activation, % at 9.3 µM; 0.61% of 340,000 active; HTR5A agonist assay, luminescence, cell-based; P47898; in the data active = activation mostly above about 9.5%, no sharp cut-off; inactive = mostly below about 7.6%
MOR-DOR inv ag – inverse agonist of human OPRM1-OPRD1 heterodimerization; P35372+P41143; cell-based MOR-DOR heterodimer luminescence, inverse agonism; inhibition, % at 9.3 µM; 0.21% of 340,000 active; in the data active = inhibition above about 22%, passing the limit was not always enough
OPRM1-OPRD1 ag – OPRM1-OPRD1 heterodimerization agonism; P35372+P41143; cells, luminescence; activation, % at 9.3 µM; 0.3% of 340,000 active; AID 504326
MOR-DOR ag conf – OPRM1-OPRD1 heterodimer agonism, confirmation; shares compounds with OPRM1-OPRD1 ag; cells, MOR-DOR heterodimerization, luminescence complementation; activation, % at 9.3 µM; 45% of 830 active; AID 504904
HTR5A ag ctr2 – counter-screen for OPRM1-OPRD1 agonists: human HTR5A agonism. shares compounds with OPRM1-OPRD1 ag. HTR5A agonist counterscreen, cell luminescence. activation, % at 9.3 µM. 8% of 830 active. AID 504905; in the data active = activation above about 17%
Hits are given with their value; – = inactive; · = not tested or not shown. This is a sample that favours compounds with a hit; in the whole collection about 1.6% have one here. Rule as the data show it, unless noted: active = activation above about 18%; inactive = the rest.

SMILES | HTR5A inv ag | HTR2A ag | HTR5A ag ctr | MOR-DOR inv ag | OPRM1-OPRD1 ag | MOR-DOR ag conf | HTR5A ag ctr2
O=C(O)CCN1C(=O)/C(=C\c2ccc(-c3nc4ccccc4s3)o2)SC1=S | – | – | – | – | – | · | ·
O=C(Oc1cccc(Nc2ncnc3ccccc23)c1)c1ccccc1Cl | – | – | – | – | – | · | ·
O=C(Nc1ccccc1)c1ccc(NC2CCCCC2)c(S(=O)(=O)N2CCOCC2)c1 | – | – | – | – | 37 | 43 | –
NC(N)=N/N=C/c1ccc(OCc2ccccc2Cl)cc1 | – | – | – | – | 22 | – | –
CC1(C(=O)Nc2cccc3ccccc23)CCN1C(=O)Cc1ccccc1Cl (stereo not drawn) | · | – | · | · | · | · | ·
CCCCNC(=O)COC(=O)c1ccc(F)cc1Cl | – | – | – | – | – | · | ·
CSc1ncnc2c1ncn2CCCNCc1cccc2ccccc12 | · | – | · | · | · | · | ·
COCCC(=O)Nc1ccc2c(c1)CN(C(=O)CCSC)CC2 | – | – | – | – | – | · | ·
O=C(NC1CCCCC1)C(c1ccc(O)cc1)N(C(=O)c1cnccn1)c1cccc(F)c1 (stereo not drawn) | – | – | – | – | – | · | ·
Brc1ccccc1/C=N/Nc1ccc2ccccc2n1 | – | – | – | – | – | · | ·
CCn1cc(/C=N\NC(=O)Cc2ccc(Cl)cc2)cn1 | – | – | – | – | – | · | ·
Cc1ccc2c(C)c(C(=O)N(Cc3cccs3)C3CCS(=O)(=O)C3)oc2c1 (stereo not drawn) | – | – | – | – | 47 | 75 | –
CCOC(=O)C1(CCOc2ccccc2)CCN(Cc2ccccc2O)CC1 | – | – | – | – | – | · | ·
CN(C)C(=O)c1nc2ccccc2s1 | – | – | – | – | – | · | ·
Cc1c2c(nc3ccccc13)OCC2 | – | – | – | – | – | · | ·
COc1ccccc1N1CCN(C(c2cccs2)C(C)NC(=O)c2ccco2)CC1 (stereo not drawn) | – | – | – | – | 91 | 119 | –
Cc1ccc(Cl)cc1NC(=O)CNCC(c1ccccc1)N(C)C (stereo not drawn) | – | – | – | – | 50 | 76 | –
COc1ccccc1CN1CC(C(=O)N2CCOCC2)CCC1=O (stereo not drawn) | – | – | – | – | – | · | ·
Cc1onc(-c2ccccc2)c1C(=O)N1CCCC(C(F)(F)F)C1 (stereo not drawn) | – | – | – | – | – | · | ·
O=C(COc1ccc(/C=N/NC(=O)c2cc3ccccc3o2)cc1Br)Nc1ccccc1 | – | – | – | – | 45 | 41 | –
O=C(Nc1ccc(C(F)(F)F)cc1[N+](=O)[O-])O[C@H]1[C@H](Cc2ccccc2)NS(=O)(=O)[C@H]2C[C@@H]3C=C[C@]12O3 | – | – | – | – | 18 | – | –
Cc1cc(NC(=O)C(C)Sc2nc(-c3cccs3)nc3ccccc23)no1 (stereo not drawn) | – | – | – | – | – | · | ·
CN=c1scc(-c2ccccc2F)n1/N=C/c1ccc(O)c(O)c1O | – | – | – | – | 18 | – | –
CC(=O)C1CCC2C3CC=C4CC(SC(=N)N)CCC4(C)C3CCC12C (stereo not drawn) | – | – | – | – | 42 | 79 | –
COc1ccccc1C1CC(=O)Oc2cc(OC)c(OC)c(OC)c21 (stereo not drawn) | – | – | – | – | – | · | ·
SMILES | HTR5A inv ag | HTR2A ag | HTR5A ag ctr | MOR-DOR inv ag | OPRM1-OPRD1 ag | MOR-DOR ag conf | HTR5A ag ctr2
CN(C)C(CNC(=S)Nc1cccc(Cl)c1)c1ccccc1 (stereo not drawn) | – | – | – | – | 357 | 421 | –
Cc1ccc(-n2cccn2)c(CN2CCC(CO)(CCc3ccccc3)CC2)c1 | – | – | – | – | 29 | – | –
O=C(Cc1ccc(Cl)c(Cl)c1)NNC(=S)NCC1CCCO1 (stereo not drawn) | – | – | – | – | – | · | ·
COc1ccccc1OCC(=O)Nc1sc2c(c1C(=O)NCC1CCCO1)CCC2 (stereo not drawn) | – | – | – | – | – | · | ·
Cc1ccc(S(=O)(=O)/N=C2/C=C(Sc3ncn[nH]3)C(=O)c3ccccc32)cc1 | – | 20 | – | – | 23 | – | –
CCOc1ccc2nc(NC3=NC(C)(C)C=C(C)N3)nc(C)c2c1 | – | – | – | – | 158 | – | –
CC(C)[C@H](NC(=O)c1ccccc1Cl)C(=O)OCC(=O)NC(=O)NCc1ccco1 | – | – | – | – | 314 | – | –
CC1=C(C(=O)Nc2ccccc2)C(c2ccc(C)cc2)N=C(Nc2nc3ccccc3o2)N1 (stereo not drawn) | – | – | – | – | 40 | 34 | –
COCC(C)n1c(C)cc(C(=O)COC(=O)C2=NN(c3ccccc3)C(=O)CC2)c1C (stereo not drawn) | – | – | – | – | – | · | ·
CCOC(=O)C1(CCOc2ccccc2)CCN(Cc2ccc(NC(C)=O)cc2)CC1 | – | – | – | – | 92 | – | –
COc1ccc(/C=C/C(=O)Nc2ccccc2C(=O)NCC(c2ccc(OC)cc2)N(C)C)cc1 (stereo not drawn) | – | – | – | – | 22 | – | –
COc1ccc(-n2nnc3c(=O)n(CC(=O)Nc4cc(C)on4)cnc32)cc1 | – | – | – | – | – | · | ·
Cc1ccc(S(=O)(=O)N2[C@@H](c3ccc(C(C)(C)C)cc3)C(C(=O)O)=CC[C@H]2c2cccs2)cc1 | – | – | – | – | 26 | 24 | –
CN(C)C(CNC(=O)CCc1c[nH]c2ccccc12)c1ccccc1 (stereo not drawn) | – | – | – | – | 138 | 20 | –
COc1ccc2oc(C(=O)N3CCN(S(=O)(=O)c4c(C)c(C)cc(C)c4C)CC3)c(C)c2c1 | – | – | – | – | – | · | ·
CC(NS(=O)(=O)c1ccc(OCC(=O)NCc2cccnc2)cc1)c1ccccc1 (stereo not drawn) | – | – | – | – | – | · | ·
COC(=O)c1cc2c(n1S(=O)(=O)c1ccc(C)cc1)C(=O)C(=O)c1[nH]cc(C(=O)OCc3ccccc3)c1-2 | – | – | – | – | 21 | 73 | –
Cc1cc(F)ccc1NC(=O)Cn1c(C)csc1=O | – | – | – | – | – | · | ·
Cc1sc(NC(=S)NC(=O)C2CCCCC2)c(C(N)=O)c1C | – | – | – | – | 19 | 21 | –
CN(C)C(CNC(=O)CCS(=O)(=O)c1ccccc1)c1ccccc1 (stereo not drawn) | – | – | – | – | 60 | – | –
CCc1cccc(NC(=O)CN(C)S(=O)(=O)c2cccc3cccnc23)c1 | – | – | – | – | – | · | ·
CCOC(=O)C1(CCOc2ccccc2)CCN(Cc2ccc(OC)cc2)CC1 | – | – | – | – | 224 | – | –
O=C(Nc1ccc(Br)cc1)c1cc([N+](=O)[O-])cc([N+](=O)[O-])c1 | – | – | – | – | 22 | – | –
Cn1nc(-c2ccccn2)nc2c(=O)n(C)c(=O)nc1-2 | – | – | – | – | 41 | 28 | –
CN(Cc1ccc(Br)s1)C(=O)CNC(=O)c1ccc2c(c1)OCO2 | – | – | – | – | – | · | ·

Screens deposited in PubChem BioAssay by The Scripps Research Institute Molecular Screening Center.
